# Only a sample is shown.
# aSyn UTR act = Activators working through SNCA 5'UTR binding (MLPCN) | alpha-synuclein 5'UTR reporter, activators screen | actives 7.1% (n = 300,000) | AID 1814 | activity score, % (tested at 7.5 µM), hits read low; in the data active = activity score below about -60%
# * marks the source's active call; other numbers are inactive results.
SMILES,aSyn UTR act
Nc1nc(NC(=O)c2ccccc2)nn1-c1ccccc1,-71*
O=C(Nc1ccc(N2CCOCC2)cc1)c1cnsn1,106
CCOc1ccc(-c2cc(C(=O)NCCCn3ccnc3)c3cc(Br)ccc3n2)cc1,60
CCn1c(C)csc1=NC(=O)c1ccccc1O,-249*
CN(C)c1cccc(/C=C(\C#N)c2ccccc2)c1,-155*
COC(=O)c1ccc(N2CCCCC2)c(N)c1,-92*
CCc1ccc(NC(=S)NC(=O)CC(C)C)cc1,-154*
O=C(NCc1ccccn1)Nc1ccc(Br)cc1Cl,-72*
Cc1nc2oc3ccc(F)cc3c(=O)c2cc1C(=O)O,-75*
Fc1ccc2nc(N3CCCC3)sc2c1,-200*
Cc1ccnc(NC(=O)c2cc3ccccc3oc2=O)c1,-202*
CCSc1nn2c(=O)c3ccccc3nc2s1,-120*
CC(C)c1ccc(NC(=S)N2CCCC2)cc1,-86*
Cc1ccc2c(CC(=O)Nc3nc(C)cs3)coc2c1,-70*
Cc1ccsc1/C=N/NC(=O)c1ccccn1,-151*
O=C(CSCCO)Nc1ccc(C23CC4CC(CC(C4)C2)C3)cc1,-66*
c1ccc(-c2nc3c([nH]2)CCc2nonc2-3)cc1,-66*
Clc1ccc(/C=N/Nc2ccccn2)cc1,-163*
Clc1ccc(Nc2nc(-c3cccnc3)cs2)cc1,-146*
O=[N+]([O-])c1cccc(NC(=S)N2CCc3ccccc3C2)c1,-120*
Cc1ccc(OCc2cc(C(=O)N3CC4C[C@@H]5CC3C[C@H](C4)C5)no2)cc1C,-111*
O=[N+]([O-])c1ccc(N/N=C/c2ccccc2)c(F)c1,-151*
CN(C)c1ccc(N/C=C/C(=O)C(C)(C)C)cc1,-78*
O=C(CCl)Nc1cc(SCC(O)CO)cc([N+](=O)[O-])c1 (centres undefined),110
Nc1ccc(-c2nc3cc([N+](=O)[O-])ccc3o2)cc1,-146*
SMILES,aSyn UTR act
Cc1c(Cl)cccc1NC(=O)c1cc(C2CC2)on1,-207*
O=C(NCC1CC1)Nc1ccc(Cl)cc1,-79*
Cc1ccc(-c2nc3ccccc3c(=O)o2)cc1,-84*
COc1ccc(OC)c2sc(N(CCN(C)C)C(=O)/C=C/c3cccs3)nc12,54
COC(=O)c1nn(-c2ccc3c(c2)OCO3)cc1O,-86*
Cc1csc2ncc(C(=O)Nc3ccccc3F)c(=O)n12,-205*
COc1ccc(-c2nc(CN3CCN(c4cc(C)nc(C)c4)CC3)c(C)o2)c2ccccc12,68
COc1c(C)cccc1C(=O)Nc1ccc(CN2CCOCC2)cc1,-109*
COc1ccc(NC(=O)c2cc(C)no2)cc1,-65*
C=CCn1c(SCc2cc(C(C)=O)ccc2OCC)nc2ccccc2c1=O,104
Cc1ccc(C(=O)NC(=S)Nc2cccnc2Cl)cc1,-138*
COc1ccccc1OCc1cc(C(=O)N2CC3C[C@@H]4CC2C[C@H](C3)C4)no1,-120*
CC(C)(C)Cc1nnc(NC(=O)c2ccc3c(c2)OCO3)s1,-112*
COc1ccc(C(=O)Nc2ccccc2C(=O)Nc2cccnc2)cc1,-80*
O=C(NCCCN1CCOCC1)c1cc(-c2ccccc2)on1,-113*
CC1=C/C(=N\NC(=S)NCCc2ccccc2)CC(C)(C)C1,-80*
O=C(N/N=C/c1ccc(OC(=O)c2ccccc2Br)cc1)c1ccccn1,-90*
Cc1ccc(C2=Nc3ccc(Br)cc3C(c3ccncc3)=NN2)cc1,-70*
CN(C)/C=N/c1ncc(C(=O)c2ccccc2)s1,-160*
O=C(Nc1ccccc1)c1ccc(-c2ccccc2Cl)o1,-178*
Cc1nn(-c2ccc(N3CCCCC3)nn2)c(C)c1CCC(=O)Nc1ccc(F)cc1,-90*
CC(=O)c1ccc(/C=C/c2nc3ccccc3n2C)o1,-91*
Cc1nn(-c2ccccc2)c(C)c1/C=N/NC(=O)c1cccs1,-68*
CC1CCN(c2oc(-c3cccc4ccccc34)nc2C#N)CC1,-142*
O=C1CCCc2c1[nH]c1ccc(Cl)cc21,63
SMILES,aSyn UTR act
O=C(c1ccc([N+](=O)[O-])o1)N1CCc2ccccc2C1,-103*
O=C(Nc1cc(C(F)(F)F)ccc1Cl)C(Sc1nnc(-c2cccs2)o1)c1ccccc1 (centres undefined),-109*
COc1ccccc1OCC#CCSc1ncccn1,-81*
Nc1c(C(=O)Nc2ccc3c(c2)OCCO3)nnn1Cc1cccc(Br)c1,-163*
COc1cc(C2C(C#N)=C(N)Oc3cc4c(cc32)OCO4)cc(OC)c1OC (centres undefined),111
Cc1ccc(C(=O)Nc2scc(-c3ccccc3)c2C(=O)O)cc1,-92*
CC1(C)CNC(=O)c2sc(NC(=O)c3ccccc3)nc2C1,-155*
Fc1ccccc1CSc1nnc(-c2cccnc2)o1,-69*
Clc1cc(Cl)c2nc(N3CCCCC3)sc2c1,-152*
Cc1ccc(Cc2cnc(NC(=O)c3cccs3)s2)cc1,-91*
COc1ccc(C2c3ccc4ccccc4c3Oc3ncn(CCN4CCOCC4)c(=N)c32)cc1OC (centres undefined),105
O=C(Nc1ccc2c(c1)CCC2)c1cccc(OC(F)F)c1,-126*
CCCC(=O)c1ccc(N2CCOCC2)c(F)c1,-97*
Nc1nnc(-c2cc3ccccc3oc2=O)s1,-116*
CC1CCC(C(C)C)C(OC(=O)Cn2c(-c3ccc(Cl)cc3)[n+](C)c3ccccc32)C1 (centres undefined),61
Cc1ccc(Cn2ccnc2C(=O)Nc2ccccc2)cc1,-156*
COc1ccc(NC(=O)c2sc(SC)nc2N)cc1,-197*
Cc1ccc(C2CCN(C(=O)Nc3ccc(F)cc3)C2)cc1 (centres undefined),-125*
O=C(CSc1nnc(-c2ccccn2)o1)Nc1ccccc1,-71*
COc1cc2c(cc1NC(=O)COC(=O)Cn1cnc3ccccc31)oc1ccccc12,-76*
COc1cccc(NC(=O)CNC(=O)c2ccccc2)c1,-66*
O=C(C1CCCN(c2ncnc3c2nc2n3CCCCC2)C1)N1CCN(c2ccccc2)CC1 (centres undefined),-148*
O=C(Nc1nc2ccccc2s1)C1CCCO1 (centres undefined),-132*
O=C(c1cnn(-c2ccccc2)c1)c1cc(F)ccc1O,-163*
Cc1ccc(-c2csc(NC(=O)c3ccc(F)cc3)c2C(=O)O)cc1,-105*
SMILES,aSyn UTR act
Cc1c(C(=O)NCC(C)C)sc2nc(-c3ccc(F)cc3)cn12,-128*
Cc1ccc(-c2nnc(-c3cccs3)o2)cc1,-93*
CCN1/C(=C/c2sc(-c3ccccc3C)c[n+]2C)Sc2ccccc21,94
O=C(CCN1CCc2ccccc21)c1ccc2c(c1)OCCO2,-155*
Cc1cc(C)c(NC(=O)CC(=O)c2ccccc2)c(Cl)c1,-93*
Cn1c(CSc2ccccc2)c(C#N)c2ccccc21,-131*
CC(=NC1CC1)C1=C(O)c2ccccc2C1=O,-177*
O=C(Nc1ccc2c(c1)OCO2)c1cccs1,-176*
O=C(CCc1ccccc1)Nc1ccc2c(c1)OCCO2,-102*
S=C(Nc1ccccn1)Nc1ccccc1Cl,-83*
O=C(N/N=C1\CCc2ccccc21)c1ccc(O)cc1,-75*

# Source: PubChem (Broad Institute)
